In the library only some 0.87% were active in any assay of this set; here they are far more common.
TDP1 inh – blocks human tyrosyl-DNA phosphodiesterase 1 | Q9NUW8 | recombinant TDP1, AlphaScreen DNA substrate cleavage | Potency, µM (top dose mostly 130 µM), inactives show top-dose activity change, negative = inhibition, usual class: inhibitors | hit rate 0.28% among 350,000 | AID 485290; note: nearly all actives have a fitted effect of over 40% in size
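Recombinant human Tdp1 (E. coli-expressed, 1 nM final) preincubated with compounds 15 min at room temperature, then 5'-biotin/3'-phosphotyrosine-FITC DNA substrate (15 nM final) added for 5 min. AlphaScreen beads (10 ug/ml final) added 10 min; cleavage lowers signal.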
APE1 inh-1 – APE1 (human) endonuclease inhibition. P27695. recombinant APE1, TAMRA/BHQ-2 abasic DNA cleavage fluorescence. Potency, µM (series often up to 65.8 µM), without a hit: top-dose activity change, negative = inhibition, usual class: inhibitors. hit rate 0.35% among 350,000;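 note: plate controls were vehicle for no effect and reference inhibitor for full effect; nearly all actives have a fitted effect of over 55% in size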
Target sequence (P27695 whole entry, looked up): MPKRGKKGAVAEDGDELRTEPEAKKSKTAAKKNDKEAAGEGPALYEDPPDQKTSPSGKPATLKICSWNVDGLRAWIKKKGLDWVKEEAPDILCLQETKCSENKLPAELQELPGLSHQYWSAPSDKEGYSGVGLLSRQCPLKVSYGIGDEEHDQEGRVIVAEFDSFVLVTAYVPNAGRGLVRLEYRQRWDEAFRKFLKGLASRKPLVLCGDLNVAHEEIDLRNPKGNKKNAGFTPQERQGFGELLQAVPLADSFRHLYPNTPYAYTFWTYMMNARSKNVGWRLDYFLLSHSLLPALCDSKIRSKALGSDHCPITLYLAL
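Substrate: short duplex with […] THF abasic site, 5'-TAMRA and 3'-BHQ-2, 50 nM final. APE1 at 0.75 nM, preincubated 15 min RT with compound. Fluorescence increase from first to third read measured activity.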
BLM inh – inhibitors of human Bloom syndrome helicase BLM. P54132. recombinant BLM DNA unwinding, fluorescence dequenching. Potency, µM (highest dose often 56.1 µM), for the others: top-dose activity change, negative = inhibition, hits mostly inhibitors. hit rate 0.2% among 350,000. AID 2528;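 note: plate controls were vehicle for no effect and no enzyme for full effect; nearly all actives have a fitted effect of over 35% in size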
KAT2A inh – GCN5L2 (KAT2A) acetyltransferase inhibition. hit rate 0.21% among 390,000. GCN5L2 HAT assay, ThioGlo1 CoA-SH fluorescence. Potency, µM (highest dose often 58.9 µM), for inactives: at the top dose activity change, negative = inhibition, actives largely listed as inhibitors. Q92830
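GCN5L2 (20 nM) in 50mM HEPES pH 7.5, 0.1mM EDTA, 0.01% Tween-20 preincubated 15 min with compounds at room temperature. Reaction started with H3(1-25) 75uM, acetyl-CoA 70uM, ThioGlo1 50uM; CoA-thiol fluorescence (Ex340/Em540) read at 0 and 20 min.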
RECQ1 helicase – RECQ1 (human) helicase inhibition; hit rate 0.54% among 240,000; AID 2549; RECQ1 DNA unwinding, red fluorescence kinetic read; Potency, µM (doses to about 57.3 µM), for the others: top-dose activity, negative = inhibition, hits mostly inhibitors;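 note: plate controls were vehicle for no effect and no enzyme for full effect; nearly all actives have a fitted effect of over 30% in size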
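RECQ1T1 50 nM; forked duplex (20 bp + 30-nt ss tails) 200 nM, ATP 2 mM final; pH 8.0, 2 mM MgCl2, 2.5 ug/ml poly(dI-dC); 15 min compound preincubation; discontinuous kinetic read over 2 h at RT.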
DNA dye displace – counter-screen for APE1 inhibitors: DNA dye displacement; shares compounds with APE1 inh-1; DNA fluorescent dye displacement counterscreen, fluorescence; Potency, µM (top dose mostly 28.5 µM), inactives show top-dose activity change, negative = inhibition, hits mostly inhibitors; hit rate 7% among 480;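 note: loss of thiazole orange fluorescence as the dye is displaced from duplex DNA; 0% = ThO with dsDNA and no compound and -100% = ThO without dsDNA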
Endo IV inh – Endo IV (E. coli) inhibition counter-screen. shares compounds with APE1 inh-1. E. coli Endo IV, fluorogenic AP-site DNA cleavage. Potency, µM (titrated, usually from 27.1 µM), inactives show top-dose activity change, negative = inhibition, actives largely listed as inhibitors. hit rate 4% among 560. AID 2565;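 note: plate controls were uninhibited enzyme wells for no effect and no enzyme buffer wells for full effect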
APE1 inh-2 – APE1 (human) endonuclease inhibition, confirmation | Potency, µM (top dose mostly 57.1 µM), without a hit: at the top dose activity change, negative = inhibition, actives largely listed as inhibitors | shares compounds with APE1 inh-1 | purified APE1, fluorogenic abasic-site DNA cleavage | hit rate 44% among 750; note: nearly all actives have a fitted effect of over 30% in size
APE1 FP – displaces DNA from human APE1 in FP assay | shares compounds with APE1 inh-1 | APE1 binding to TAMRA-labelled double-stranded DNA, fluorescence polarization displacement | Potency, µM (series often up to 28.5 µM), without a hit: top-dose activity, negative = inhibition, usual class: inhibitors | hit rate 7% among 480 | AID 2573
The depositor's hits bear a star; [ ] = dose if it differs, or a comment. Calls come from the whole dose curve; as a rule, active = well fitted curve in the direction sought with a large enough effect; inconclusive = small, poorly fitted or top-dose-only effect, or another doubt; inactive = no such curve, though single readings can be large; an effect the other way counts as inactive or inconclusive. Unless noted, % is set by controls: 0 for no effect and ±100 for the full control effect; potency is the fitted concentration of half-maximal effect.

O=C(c1ccccc1)N1N=C(C(F)(F)F)CC1(O)c1ccccc1 (configuration not stated) was read as APE1 inh-1 47%, BLM inh -12% and KAT2A inh -7%.
O=C(CNC(=O)c1cccs1)NCC(=O)OCc1c(Cl)cccc1Cl was read as TDP1 inh 0%, APE1 inh-1 10%, BLM inh -1%, KAT2A inh -6% and RECQ1 helicase -7%.
For COc1ccc(-c2cn3cccnc3n2)cc1NC(=O)c1ccc(Br)o1 the results were TDP1 inh 50µM*, APE1 inh-1 -6%, BLM inh -1%, KAT2A inh 18%, RECQ1 helicase inconclusive and APE1 inh-2 -25%.
For COc1ccc(/C(N)=N/OC(=O)Cc2ccc(C)cc2)cc1 the results were TDP1 inh -11%, APE1 inh-1 10%, BLM inh -2%, KAT2A inh -7% and RECQ1 helicase -4%.
Screening COc1cc(NC(=O)c2cc(S(=O)(=O)N3CCC(C)CC3)cn2C)cc(OC)c1OC returned TDP1 inh -1%, BLM inh 1% and KAT2A inh 14%.
For O=C(O)/C=C/c1ccc(O)c(O)c1 the results were TDP1 inh -2%, APE1 inh-1 inconclusive, BLM inh -10%, KAT2A inh 1%, RECQ1 helicase -6%, DNA dye displace -3%[57.1 µM], Endo IV inh 204%[57.1 µM], APE1 inh-2 inconclusive and APE1 FP 5%[57.1 µM].
For COc1ccccc1CCNC(=O)Cc1c(C)c2cc(Cl)c(O)cc2oc1=O the results were TDP1 inh 6%, BLM inh 3% and KAT2A inh 32µM*.
N#Cc1ccc(CSc2nnc(NC(=O)C3CC(=O)N(c4ccc5c(c4)OCCO5)C3)s2)cc1 (configuration not stated) was read as TDP1 inh -5%, APE1 inh-1 14µM*, BLM inh -26%, KAT2A inh -6% and RECQ1 helicase 28µM*.
For COC(=O)N1CCCc2cc(S(=O)(=O)NCc3ccccc3)ccc21 the results were TDP1 inh 6%, BLM inh -3% and KAT2A inh -8%.
O=C(O)c1cccc(N/N=C/c2cccs2)c1 was read as TDP1 inh -8%, APE1 inh-1 -3%, BLM inh 2%, KAT2A inh -8% and RECQ1 helicase -2%.
Screening O=C(CNC(=O)c1ccc(Cl)cc1)OC(C(=O)Nc1cc(C(F)(F)F)ccc1Cl)c1ccccc1 (configuration not stated) returned TDP1 inh -1%.
Screening CC(=O)c1nn(-c2cccc(Br)c2)cc1C(=O)c1ccccc1 returned TDP1 inh 2%, APE1 inh-1 inconclusive, BLM inh -3%, KAT2A inh -2%, RECQ1 helicase inactive, DNA dye displace -7%, Endo IV inh 7%, APE1 inh-2 -7%[24.4 µM] and APE1 FP 4%.
`O=C1C2=CC[C@H]3C(=O)N(C[C@@H]4CCCO4)C(=O)[C@@H]3[C@@H]2[C@H](O)[C@@H]2O[C@H]12` gave TDP1 inh -7%[21 µM], APE1 inh-1 inconclusive, BLM inh 2%[12.4 µM] and RECQ1 helicase 12%[11.5 µM].
COc1ccc(-n2c(C)c3c(OC)cccc(=O)c3c2C)cc1 was read as TDP1 inh 8%, APE1 inh-1 -2%, BLM inh -3%, KAT2A inh -9% and RECQ1 helicase inactive.
Screening O=C(O)CSc1cc(NS(=O)(=O)c2ccc(Cl)cc2)c2ccccc2c1O returned APE1 inh-1 60%, BLM inh 25µM* and KAT2A inh 55%.
`Cc1ccc(C(=O)NCc2ccc3c(c2)CCN3C(=O)c2ccc(C)cc2)cc1` gave TDP1 inh 1%, BLM inh -3% and KAT2A inh -6%.
For Oc1cccc(/C=N/NC(=S)Nc2cccnc2)c1O the results were TDP1 inh 0%, APE1 inh-1 inconclusive, BLM inh -20%, KAT2A inh -1% and RECQ1 helicase inconclusive.
Cc1ccccc1-n1c(SCC(=O)c2cc(C)n(C)c2C)nnc1-c1cccnc1 was read as TDP1 inh 7%, APE1 inh-1 3%, BLM inh -9%, KAT2A inh -7% and RECQ1 helicase -13%.
Screening O=C1NN(c2ccccc2)C(=O)/C1=C\c1ccc(-c2cc([N+](=O)[O-])ccc2O)o1 returned TDP1 inh 4%, APE1 inh-1 6%, BLM inh -6%, KAT2A inh -16% and RECQ1 helicase 28µM*.
